Measurements reported in PubChem BioAssay AID540333 (Southern Research Specialized Biocontainment Screening …, 2011).
Hit rate of the full screen: of about 10,000 compounds, about 320 (3.2%) were called active. This excerpt belongs to a sample that is enriched for actives. Unmarked numbers belong to inactive results. No stated cut-off is given here; in the data, active means CPE inhibition mostly above about 9.1% (no sharp cut-off); inactive means mostly below about 7.2%.

Assay: Dengue virus cytopathic effect inhibitors, cell-based, CPE readout, HTS (AID 540333)
Conditions: Dengue virus CPE inhibition in host cells, at 20 µM; hits give high values

Row | Compound | CPE inhibition
1 | COC(C(=O)Nc1ccc(S(=O)(=O)Nc2cccc3ccccc23)cc1)c1ccccc1 (stereo unspecified) | 5.08%
2 | N#CC(C#N)=Cc1ccc(-c2ccc(S(=O)(=O)N=C(N)N)cc2)o1 | 0.46%
3 | Cc1ccc(C)c(NC(=O)CSc2nnc(-c3n[nH]c4ccccc34)o2)c1 | 0.235%
4 | CN(CC(=O)Nc1ccc(C#N)cc1)CC(=O)Nc1ccc(N2CCOCC2)cc1 | 0.525%
5 | Cc1ccccc1NC(=O)C1CCCN1/C=C/C(=O)C(F)(F)F (stereo unspecified) | inactive
6 | Cc1ccc(NP(=O)(c2ccc(N(C)C)cc2NC(=O)c2cccs2)N2CCOCC2)cc1Cl (stereo unspecified) | 28.7% (active)
7 | O=C(NCc1nnc(SCc2ccc(C(F)(F)F)cc2)n1-c1ccccc1)C12CC3CC(CC(C3)C1)C2 | 9.12% (active)
8 | O=C(/C=C/c1ccc(-c2ccccc2[N+](=O)[O-])o1)c1ccccc1 | 3.25%
9 | CCOC(=O)[C@H]1[C@H]2COc3ccccc3[C@@H]2N2C(=O)c3cc(Cl)ccc3NC(=O)[C@@]12C | 4.61%
10 | CC(NC(=S)N1CCOCC1)c1ccccc1 (stereo unspecified) | inactive
11 | O=C(Cn1c(COc2ccc(Cl)cc2)nc2ccccc21)NCC(F)(F)F | inactive
12 | N/C(=N\OCC(=O)Nc1ccccc1)c1nonc1N | 0.24%
13 | COc1ccccc1-c1nnc(NC(=O)C2=COCCO2)o1 | 0.3%
14 | CC(C)[C@H](NC(=O)c1ccccc1)C(=O)OCC(=O)N1CCCCCC1 | 1.74%
15 | O=C(NNC(=S)NCc1ccccc1)c1ccc(OC(F)F)cc1 | 0.96%
16 | CC1(c2nnc(Cc3ccccc3)o2)CC(c2ccccc2F)=NO1 (stereo unspecified) | inactive
17 | CC(Sc1nc(-c2ccccc2)cc(C(F)(F)F)n1)C(=O)Nc1ccc2c(c1)OCO2 (stereo unspecified) | 3%
18 | COc1ccc(NC(=O)CCC2CCCCC2)cc1S(=O)(=O)N1CCCCC1 | 11.6% (active)
19 | CC(=O)c1ccc(NC(=O)CN2C(=O)/C(=C/C=C/c3ccccc3)SC2=S)cc1 | 0.165%
20 | CCc1nc2c(c(=O)c3ccccc3n2C)c(=O)n1C1CCCCCC1 | 13.5% (active)
21 | Cc1ccc(C2CC(=O)C=C(NCC(C)C)C2)cc1 (stereo unspecified) | inactive
22 | CS(=O)(=O)N1CCN(c2ccc([N+](=O)[O-])c(NCc3ccc(Cl)cc3)c2)CC1 | 1.16%
23 | Cc1cc(Br)ccc1SCC(=O)OCC(=O)NC(C)c1ccccc1 (stereo unspecified) | 0.13%
24 | CCn1c(SCC(=O)Nc2ncc(C(F)(F)F)cc2Cl)nnc1-c1cccc(C)c1 | 0.415%

Row | Compound | CPE inhibition
25 | CC1(C)CC(=NOC(=O)c2ccccc2)CC(C)(C)N1O | 3.8%
26 | CCOP(=O)(OCC)C(Nc1ccccc1)c1cc(OC)ccc1OC (stereo unspecified) | inactive
27 | COc1cc(OC)cc(-c2c(-c3cccs3)c3cc(-c4cccc5[nH]ccc45)ccc3n2C)c1 | 11.7% (active)
28 | COc1ccc(N=Cc2cc3c(cc2O)OC(N)=C(C#N)C3c2ccccc2)cc1 (stereo unspecified) | 13.1% (active)
29 | Cc1ccc(C(=O)N/C(=C/c2ccco2)C(=O)NCCc2c[nH]c3ccccc23)cc1 | 0.17%
30 | CC(=O)N1N=C(c2ccccc2)CC1c1cn(Cc2ccccc2)c2ccccc12 (stereo unspecified) | 6.58%
31 | C#CCN(C(=O)Nc1ccccc1)c1ccccc1 | inactive
32 | Cc1c(Cl)cccc1NC(=S)NCc1cccn1C | 0.255%
33 | CC(C)(C)OC(=O)NCC(=O)Oc1cc2oc(=O)cc(-c3ccccc3)c2cc1Cl | 24.3% (active)
34 | O=C(CNC(=O)C1CCCCC1)Nc1cc(Cl)ccc1Cl | inactive
35 | COC(=O)CN1C(c2cccc(Cl)c2)=Nc2ccc(Cl)cc2C1c1ccccc1 (stereo unspecified) | 14.1% (active)
36 | O=C1NC(=O)C(CC(=O)N(Cc2cccs2)C2(C(=O)NC3CCCC3)CCCCC2)N1 (stereo unspecified) | 0.025%
37 | Cc1ccc(NC(=O)CSc2nn(-c3ccc(Cl)cc3)c(=S)s2)cc1S(=O)(=O)N(C)C | 2.52%
38 | O=C(NC(=S)N1CCN(c2ccc([N+](=O)[O-])cc2)CC1)c1ccccc1F | 1.42%
39 | O=C([O-])c1ccc(-[n+]2c(-c3ccccc3)cc(-c3ccccc3)cc2-c2ccccc2)cc1 | 10.2% (active)
40 | O=S(=O)(NCCCc1ccccc1)c1cccc2nsnc12 | 0.135%
41 | O=C(Nc1nc(-c2cccs2)cs1)C1=COCCO1 | inactive
42 | S=C(Nc1ccc(Oc2ccc(NC(=S)NC3CCCCC3)cc2)cc1)NC1CCCCC1 | 25.8% (active)
43 | COC(=O)CNC(c1ccccc1)c1cc(Br)ccc1NC(=O)CNC(=O)OCc1ccccc1 (stereo unspecified) | 16.5% (active)
44 | COC(=O)C(C)Sc1ncnc2c1c(-c1ccccc1)cn2-c1ccc(OC)cc1 (stereo unspecified) | 2.83%
45 | Cc1ccc(S(=O)(=O)Nc2cc(=O)[nH]c(SCc3ccccc3Cl)n2)cc1 | inactive
46 | Cc1cccn2c(=O)c(/C=C(\C#N)C(N)=O)c(N3CCN(Cc4ccc5c(c4)OCO5)CC3)nc12 | 0.905%
47 | O=C(N=Nc1c(O)n(Cc2ccccc2)c2ccccc12)c1ccc(O)cc1 | 16.3% (active)
48 | COc1ccc(-c2cc(C(=O)OCC(=O)Nc3ccc4c(c3)OCO4)c3ccccc3n2)cc1 | 0.175%

Row | Compound | CPE inhibition
49 | CN(c1ccccc1)S(=O)(=O)c1cccc(NC(=O)CSc2ncc(C(F)(F)F)cc2Cl)c1 | 22.4% (active)
50 | CCn1cc(Cl)c(C(=O)N2N=C(c3ccc4ccccc4c3)CC2c2ccccc2O)n1 (stereo unspecified) | 10% (active)
51 | O=C(NC1CCCc2ccccc21)c1ccc(Br)cc1 (stereo unspecified) | 3.09%
52 | COc1cc(/C=N/NS(=O)(=O)c2ccccc2)ccc1OS(=O)(=O)c1ccc(C)cc1 | 0.62%
53 | O=C(Nc1cccc(Cl)c1)c1ccc(F)c(S(=O)(=O)NCc2ccc3c(c2)OCO3)c1 | 5.79%
54 | COc1ccc(/C=C(\C#N)C(=O)OCC(=O)Nc2c(C)cccc2C)cc1 | inactive
55 | Cc1ccc(C)c(Nc2ncnc(N)c2[N+](=O)[O-])c1 | 6.21%
56 | CCn1cc(CNC(=O)c2cccc([N+](=O)[O-])c2)c(C)n1 | 0.4%
57 | Cc1c(-c2ccc(Br)cc2)nc2ccccn12 | 1.3%
58 | NS(=O)(=O)c1ccc(NC(=S)NCc2ccccc2Cl)cc1 | 1.7%
59 | O=[n+]1cc(-c2ccccc2)n([O-])c2c1CCCCC2 | 0.81%
60 | Cc1ccc(NC(=O)CSc2ccccc2NC(=O)c2ccccc2Cl)cc1Cl | 9.34%
61 | CC(Sc1nnc(-c2ccccc2)c(-c2ccccc2)n1)C(=O)Nc1ncc(Cl)cc1Cl (stereo unspecified) | 0.725%
62 | COc1ccc(/C(O)=C2/C(=O)C(=O)N(CCCN(C)C)C2c2cccc(Cl)c2)cc1OC (stereo unspecified) | 0.13%
63 | O=C(Nc1ccccc1)c1ccc(NCCc2ccccc2)c([N+](=O)[O-])c1 | 13.8% (active)
64 | COc1ccc(/C=C2/C(=O)N(Cc3ccccc3)N=C2C)cc1 | inactive
65 | Cc1ccc(C)c(N(CC(=O)Nc2ccccc2C(=O)NCc2ccco2)S(=O)(=O)c2ccccc2)c1 | 0.06%
66 | COc1ccc(CC(=O)Nc2cc3oc4ccccc4c3cc2OC)cc1 | 0.095%
67 | CC(C)(C)c1ccc(-c2ccc3c(c2)S(=O)(=O)c2ccccc2C3=O)cc1 | 2.16%
68 | Cc1cccc(NC(=S)N2CCCCC2)c1 | 0.28%
69 | CCCCCCn1nc(C(=O)Nc2nc3c(s2)CCCC3)c2ccccc2c1=O | 29% (active)
70 | COc1ccc(OCCCC(=O)Nc2cccc([N+](=O)[O-])c2C)cc1 | inactive
71 | CN(Cc1ccccc1)c1nc(CN2CCOCC2)nc2scc(-c3ccccc3)c12 | 1.83%
72 | CC12CCC(C(=O)N3CCCc4ccccc43)(OC1=O)C2(C)C (stereo unspecified) | 0.12%

Row | Compound | CPE inhibition
73 | CCC(C)NC(=O)Cn1c(COc2ccc(Cl)cc2Cl)nc2ccccc21 (stereo unspecified) | 13.4% (active)
74 | Cc1cccc(-c2nc(Nc3ccc(N4CCOCC4)cc3)c3ccccc3n2)c1 | inactive
75 | COC(=O)c1ccc(CNC(=O)COC(=O)C23CC4CC(CC(C4)C2)C3)cc1 | inactive
76 | Cc1ccc(S(=O)(=O)N2CCC(=O)N(CCOCc3ccccc3)CC2)cc1 | 0.27%
77 | COc1ccc2c(c1)OC[C@H]1[C@H]2N2C(=O)CN(Cc3ccc(F)cc3)C(=O)[C@@]2(C)[C@H]1c1ccccc1 | 12.2% (active)
78 | COc1cccc(-c2ncc3ccccc3c2COC(=O)c2ccc(C(C)(C)C)cc2)c1 | 15.2% (active)
79 | C=CCOC(=O)C1=C[C@@H](c2coc3ccccc3c2=O)C[C@@H](OCCCCO)O1 | inactive
80 | O=C(Nc1ccc(-c2nc3ccccc3[nH]2)cc1)c1ccccc1NS(=O)(=O)c1ccc(F)cc1 | 0.325%
81 | O=C(CCSCCc1ccccn1)Nc1c(F)c(F)c(F)c(F)c1F | inactive
82 | CCO[C@H]1OC(C(N)=O)=C[C@@H](C(C)(C)C)[C@@H]1CCCO | inactive
83 | O=C1[C@@H]2[C@@H]3C[C@@H]([C@H]4ON=C(c5ccc(Cl)cc5)[C@@H]34)[C@@H]2C(=O)N1c1ccc2c(c1)OCO2 | inactive
84 | COc1ccc(NC(=O)c2ccc3c(c2)S(=O)(=O)c2ccccc2C3=O)cc1 | 1.25%
85 | O=C(COC(=O)C12CC3CC(CC(C3)C1)C2)Nc1nc2c(F)c(F)c(F)cc2s1 | 13.5% (active)
86 | c1ccc(NCc2nc3ccccc3n2CCOc2ccccc2)cc1 | 0.715%
87 | COc1ccc(C2=NN(C(=O)CSc3nc4ccccc4s3)C(c3ccc(OC)cc3)C2)cc1 (stereo unspecified) | 2.96%
88 | Cc1cccn2c(=O)c(/C=C(\C#N)C(=O)NCc3ccco3)c(N3CCC(C(N)=O)CC3)nc12 | 0.26%
89 | CCOC(=O)CN1C(=O)N[C@@H](c2ccccc2)[C@@H](C(=O)OC)[C@H]1C | 0.065%
90 | Cc1ccc(C(=O)c2cnc3cc4c(cc3c2S(=O)(=O)c2ccccc2)OCCO4)cc1 | 6.29%
91 | CCOP(=O)(OCC)C(NC(=O)Nc1ccc(Cl)cc1)c1ccccc1 (stereo unspecified) | 0.17%
92 | Cc1ccc(-c2csc(N/N=C/c3ccco3)n2)c(C)c1 | inactive
93 | COC(=O)c1ccc(CNC(=O)COC(=O)CC23CC4CC(CC(Br)(C4)C2)C3)cc1 | inactive
94 | O=C(O)c1ccc(NC(CSCc2ccccc2F)C(=O)O)c([N+](=O)[O-])c1 (stereo unspecified) | inactive
95 | Cc1ccc(NC(=O)C(OC(=O)c2cc(C)oc2C)c2ccccc2)cc1 (stereo unspecified) | 18.4% (active)
96 | CC(=O)Nc1ccc(OCC(=O)NCCc2ccc(Cl)cc2)cc1 | inactive
